PubChem BioAssay AID504895 (National Center for Advancing Translational Sciences (NCATS), 2011)
Inconclusive results are not listed. Activity calls are given as the source filed them. Calls come from the whole dose curve; as a rule, active = well fitted curve in the direction sought with a large enough effect; inconclusive = small, poorly fitted or top-dose-only effect, or another doubt; inactive = no such curve, though single readings can be large or run the other way.

Target: Protein phosphatase EYA2 (Homo sapiens) (UniProt O00167)
Sequence (O00167 whole entry, looked up): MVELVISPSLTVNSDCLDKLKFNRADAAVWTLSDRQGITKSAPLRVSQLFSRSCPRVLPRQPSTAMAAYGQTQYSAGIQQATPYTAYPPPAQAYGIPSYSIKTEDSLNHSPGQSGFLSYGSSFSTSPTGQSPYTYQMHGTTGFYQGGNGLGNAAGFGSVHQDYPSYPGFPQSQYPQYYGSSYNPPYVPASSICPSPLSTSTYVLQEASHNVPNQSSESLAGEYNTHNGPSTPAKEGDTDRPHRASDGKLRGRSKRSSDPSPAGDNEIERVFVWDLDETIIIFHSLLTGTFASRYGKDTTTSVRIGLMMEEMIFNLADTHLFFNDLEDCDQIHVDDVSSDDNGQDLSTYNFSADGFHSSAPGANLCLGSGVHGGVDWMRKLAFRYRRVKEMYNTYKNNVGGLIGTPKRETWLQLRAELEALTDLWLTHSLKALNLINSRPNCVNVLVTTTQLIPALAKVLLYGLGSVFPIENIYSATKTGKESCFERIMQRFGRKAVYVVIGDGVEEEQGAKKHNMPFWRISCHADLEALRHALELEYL
Assay: Inhibitors of Eya2ED: Hit Confirmation in Primary Screen
Settings: Recombinant Eya2ED, OMFP fluorescence phosphatase assay; series mostly up to 76.9 µM; activity change, negative = inhibition: at the top concentration
Outline: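 Eya2 (dispensed at 0.2 uM) was preincubated 10 min at ambient with compound in 50 mM HEPES pH 7.5, 50 mM NaCl, 5 uM MgCl2, 0.05% BSA, 1 mM DTT. OMFP (dispensed at 50 uM) was then added, and fluorescence (ex 485/em 525 nm) was read after 10 min. Retested as 12-point titrations; EGTA control.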

Question: Which “activity change, negative = inhibition” value does the source give for CCC(C)N(C(=O)c1csnn1)C(C(=O)NC1CCCC1)c1ccccc1F (stereo not drawn) here?
Answer: The value was -5.36% (inactive).

Question: CC(C)CN1C(=O)c2ccc(NC(=O)c3ccccc3F)cc2C1=O was tested. Which “activity change, negative = inhibition” value did it give?
Answer: The value was -10.4% (inactive).

Question: Which “activity change, negative = inhibition” value does the source give for COc1ccc(/C=C(\C#N)C(=O)OCC(=O)N2CC(C)OC(C)C2)cc1 (stereo not drawn) here?
Answer: The value was -19.7% (inactive).

Question: With COc1cc2c(cc1OC)C(c1c(Cl)cccc1Cl)NC(=O)C2 (stereo not drawn) as the molecule, how does the “activity change, negative = inhibition” value read?
Answer: Its value is -5.08% (inactive).

Question: Which “activity change, negative = inhibition” value does the source give for Cc1nn(C)c(C)c1NC(=O)Nc1ccc(Cl)c(Cl)c1 here?
Answer: The value was -26.5% (inactive).

Question: Cc1cccc(-n2c(-c3csc(C(C)C)c3)n[nH]c2=S)c1 was tested. Which “activity change, negative = inhibition” value did it give?
Answer: The value was -18.6% (inactive).

Question: Which “activity change, negative = inhibition” value does the source give for COC(=O)C1=C(C)Nc2ncnn2C1c1ccco1 (stereo not drawn) here?
Answer: Its value is -29.7% (inactive).

Question: For O=C(COC(=O)c1cc(S(=O)(=O)N2CCCC2)ccc1O)Nc1ccccc1Br, which “activity change, negative = inhibition” value is on record?
Answer: The value was -5.64% (inactive).

Question: O=C(NN=C1CCCC1)c1[nH]c2ccc(Br)cc2c1-c1ccccc1 was tested. Which “activity change, negative = inhibition” value did it give?
Answer: Its value is -22.3% (inactive).

Question: For O=C(COc1cccc(C(F)(F)F)c1)NCC(c1ccco1)N1CCCC1 (stereo not drawn), which “activity change, negative = inhibition” value is on record?
Answer: Its value is -8.36% (inactive).

Question: With Cc1ccc(NC(=O)c2sc(N)nc2-c2ccc([N+](=O)[O-])cc2)cc1C as the molecule, how does the “activity change, negative = inhibition” value read?
Answer: Its value is -37.5% (inactive).

Question: For C=CCOc1ccc(/C=C/C(=O)OCC(=O)N2CCCc3ccccc32)cc1, which “activity change, negative = inhibition” value is on record?
Answer: The value was -12.6% (inactive).

Question: Which “activity change, negative = inhibition” value does the source give for CC1(c2ccccc2Cl)NC(=O)N(CC(=O)N2CCc3ccccc3C2)C1=O (stereo not drawn) here?
Answer: Its value is -2.47% (inactive).

Question: For O=C1/C(=C/c2cccs2)N=C(c2cccs2)N1Nc1ccccc1, which “activity change, negative = inhibition” value is on record?
Answer: The value was -17.4% (inactive).

Question: How did the “activity change, negative = inhibition” value turn out when Cc1onc(-c2ccccc2Cl)c1C(=O)OCC(=O)N1CCC(C)CC1 was run?
Answer: Its value is -4.81% (inactive).

Question: For COc1cccc2[nH]c3c(=O)[nH]cnc3c12, which “activity change, negative = inhibition” value is on record?
Answer: The value was 1.53% (inactive).

Question: With O=C(N/N=C\c1ccc(Sc2ccccn2)o1)c1cccc(Br)c1 as the molecule, how does the Potency read?
Answer: The Potency was 1840 nM (active).

Question: Which “activity change, negative = inhibition” value does the source give for Cc1cccc(C(=O)Nc2c(C(=O)N(C)C)cnn2-c2ccccc2)c1 here?
Answer: The value was -13.3% (inactive).
